# HTT aggregate – qHTS Multiplex Assay to Identify Dual Action Probes in a Cell Model of Huntington: Aggregate Formation (GFP). PC12 HttQ103-GFP aggregates, Acumen cytometry, 40 h. Potency, µM (series often up to 46.1 µM), for the others: at the top dose activity change, negative = inhibition, hits mostly inhibitors. hit rate 1.1% among 220,000. AID 1688, 2009; also: potency is read from the fitted curve at half-maximal effect; % is scaled to controls: 0 for no effect and ±100 for the full control effect; nearly all actives have a fitted effect of over 60% in size
#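 Ecdysone-promoter PC12 model expressing HTT exon 1 Q103 fused to GFP, induced by tebufenozide at 100 nM final. Compounds titrated; aggregates sized 1–25 µm scored on a 488 nm laser cytometer.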
# HPGD block – qHTS Assay for Inhibitors of HPGD (15-Hydroxyprostaglandin Dehydrogenase). purified HPGD, NADH fluorescence kinetic, PGE2 substrate. Potency, µM, inactives show at the highest dose activity change, negative = inhibition, hits mostly inhibitors. hit rate 4.3% among 150,000. 15-hydroxyprostaglandin dehydrogenase [NAD(+)] (Homo sapiens), P15428; active = well fitted inhibition curve with a large enough effect, not every such curve was filed as active; inconclusive = small, poorly fitted or top-dose-only effect, or another doubt; inactive = no such curve, though single readings can be large or run the other way; also: potency is read from the fitted curve at half-maximal effect; % is scaled to controls: 0 for no effect and ±100 for the full control effect
#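 20 nM HPGD preincubated 15 min at room temperature with compound in 50 mM Tris-HCl pH 8, 0.01% Tween 20. Started with 1 mM NAD+ and 30 uM prostaglandin E2; NADH fluorescence (360/450 nm) read 5 times over 30-s intervals, last minus first.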
# KDM4E inh – qHTS Assay for Inhibitors of Human Jumonji Domain Containing 2E (JMJD2E); Lysine-specific demethylase 4E (Homo sapiens), B2RXH2; JMJD2E catalytic domain, FDH-coupled NADH fluorescence (FDH is formaldehyde dehydrogenase); Potency, µM (titrated, usually from 57.1 µM), for inactives: top-dose activity change, negative = inhibition, actives largely listed as inhibitors; hit rate 1.6% among 230,000; active = well fitted inhibition curve with a large enough effect, not every such curve was filed as active; inconclusive = small, poorly fitted or top-dose-only effect, or another doubt; inactive = no such curve, though single readings can be large or run the other way;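 also: potency is read from the fitted curve at half-maximal effect; 0% = wells with enzyme and -100% = buffer wells without enzyme; nearly all actives have a fitted effect of over 50% in size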
# ALDH1A1 block – qHTS Assay for Inhibitors of Aldehyde Dehydrogenase 1 (ALDH1A1). Aldehyde dehydrogenase 1A1 (Homo sapiens), P00352. Purified ALDH1A1, NADH fluorescence, propionaldehyde substrate. Potency, µM (doses to about 75.3 µM), inactives show at the highest dose activity, negative = inhibition, actives largely listed as inhibitors. hit rate 7.3% among 220,000; active = well fitted inhibition curve with a large enough effect, not every such curve was filed as active; inconclusive = small, poorly fitted or top-dose-only effect, or another doubt; inactive = no such curve, though single readings can be large or run the other way;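 also: potency is read from the fitted curve at half-maximal effect; plate controls were no enzyme wells and a reference inhibitor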
# HTT cytoprotect – qHTS Multiplex Assay to Identify Dual Action Probes in a Cell Model of Huntington: Cytoprotection (ATP) | Potency, µM (series often up to 56.4 µM), for the others: cytoprotection (ATP increase), actives largely listed as activators | PC12 HTT-Q103 induced, cytoprotection, ATP luminescence, 40 h | hit rate 0.14% among 230,000; also: potency is read from the fitted curve at half-maximal effect; % of control where 0% means no effect; nearly all actives have a fitted effect of over 45% in size
#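 Huntington model: PC12 line, ecdysone-inducible HTTQ103 exon1–GFP, tebufenozide 100 nM. Test articles in a dose series. Endpoint luminescence from cellular ATP.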
# CBFb-RUNX1 inh – qHTS Assay for Compounds Blocking the Interaction Between CBF-beta and RUNX1 for the Treatment of Acute Myeloid Leukemia. AlphaScreen CBFb-His/RUNX1-biotin binding, biochemical. 230,000 tested, under 10 active. Runt-related transcription factor 1 (Homo sapiens) + Core-binding factor subunit beta …. AID 1477, 2009. Potency, µM (titrated, usually from 59.8 µM), for the others: top-dose activity, negative = inhibition, hits mostly inhibitors; also: % of control where 0% means no effect
# Target sequence (Q01196 whole entry, looked up): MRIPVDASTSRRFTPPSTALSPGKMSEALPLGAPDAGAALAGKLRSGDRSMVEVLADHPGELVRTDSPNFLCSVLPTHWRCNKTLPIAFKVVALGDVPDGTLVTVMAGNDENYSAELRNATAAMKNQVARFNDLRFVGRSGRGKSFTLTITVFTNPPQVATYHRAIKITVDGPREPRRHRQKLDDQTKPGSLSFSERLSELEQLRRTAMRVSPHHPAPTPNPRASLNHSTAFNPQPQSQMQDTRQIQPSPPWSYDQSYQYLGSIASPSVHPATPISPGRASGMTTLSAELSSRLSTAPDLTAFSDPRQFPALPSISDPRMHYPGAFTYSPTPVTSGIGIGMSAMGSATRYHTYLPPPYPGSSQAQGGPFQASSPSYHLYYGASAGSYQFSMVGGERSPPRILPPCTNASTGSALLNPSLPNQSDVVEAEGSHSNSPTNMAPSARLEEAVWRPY
# Target sequence (Q13951 whole entry, looked up): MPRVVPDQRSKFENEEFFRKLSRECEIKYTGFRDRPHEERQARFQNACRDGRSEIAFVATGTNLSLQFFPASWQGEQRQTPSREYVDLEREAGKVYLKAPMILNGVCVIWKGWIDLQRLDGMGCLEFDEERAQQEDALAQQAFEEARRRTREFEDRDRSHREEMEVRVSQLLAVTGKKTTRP
#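 Interaction loss through any mechanism counts as activity. Pre-formed complex of His-CBF-beta and biotin-RUNX1 (30 nM apiece) is incubated with compound 15 min, then with 50 ng nickel and 50 ng streptavidin beads for 90 min before AlphaScreen detection.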
# * marks the source's active call; other numbers are inactive results; u = inconclusive; x = not tested or not shown; [ ] = another dose, or the depositor's remark. A selection: hits, their analogues and other compounds. The true share with any hit is near 9.8%. Unless noted, calls follow the shape of the dose curve; as a rule, active = well fitted curve in the direction sought with a large enough effect; inconclusive = small, poorly fitted or top-dose-only effect, or another doubt; inactive = no such curve, though single readings can be large; an effect the other way counts as inactive or inconclusive.
SMILES,HTT aggregate,HPGD block,KDM4E inh,ALDH1A1 block,HTT cytoprotect,CBFb-RUNX1 inh
COc1cccc(NC(=O)NC(C)C2CC3CCC2C3)c1 (stereo not drawn),8.1%[9.22 µM],x,-6.1%,5.01µM*,-68.0%,6.8%
CCCc1cc(C(N)=O)c(NC(=O)c2ccoc2C)s1,-11.6%,u,-15.3%,17.8µM*,11.3%[10 µM],1.1%
CCc1ccc(-n2c(CSc3nnnn3-c3ccccc3)nc3ccccc3c2=O)cc1,1.0%,-10.9%,2.7%,1.41µM*,-20.5%,2.1%
CCc1cc(C(=O)OC)c(NC(=O)CCC(=O)O)s1,8.3%,12.6µM*,u,17.8µM*,15.2%[10 µM],6.9%
C/C(=N\Nc1ccc(F)cc1)c1ccncc1,1.6%,-25.1%,u,20µM*,25.2%[10 µM],-4.0%
COC(=O)c1sccc1NC(=S)N1CCCCC1,1.6%,u,7.3%,7.94µM*,-9.9%,-9.9%
Cn1c(=O)c2c(ncn2CC(=O)Nc2cccc(S(=O)(=O)Nc3ccccc3F)c2)n(C)c1=O,-26.1%,x,-3.7%,7.94µM*,-14.8%,2.3%
O=C(Nc1ccccc1Cl)c1cc(S(=O)(=O)N2CCCC(C(=O)O)C2)ccc1F (stereo not drawn),u,-23.4%,0.3%,22.4µM*,-13.3%,12.1%
COc1ccc(S(N)(=O)=O)cc1C(=O)N1CCCC1,1.4%[9.22 µM],x,3.8%,3.6%,-39.9%,-1.0%
CCOc1ccccc1-n1c(SCC(N)=O)nnc1-c1ccco1,-10.5%,-14.3%,-17.8%,25.1µM*,16.3%[10 µM],-5.2%
Cc1ccc(SCCNC(=O)c2ccc(C)c(S(=O)(=O)Nc3ccccc3C)c2)cc1,17.8µM*,-5.9%,-1.5%,-9.8%,-64.5%,3.2%
CCOC(=O)CSc1nnc(-c2cccnc2)o1,-3.7%,-13.7%,6.0%,13.4%,18.9%[1.9 µM],8.5%
O=C(N/N=C/c1cc([N+](=O)[O-])ccc1O)C1CC1,-3.3%[9.22 µM],x,28.2µM*,x,3.4%[10 µM],-24.9%
CC1CCCN(C(=O)c2ccc3c(=O)n(C4CCCC4)c(=S)[nH]c3c2)C1 (stereo not drawn),u,x,0.8%,3.55µM*,-72.1%,8.1%
Cc1cccc(CSCC(=O)NCc2ccc(S(N)(=O)=O)cc2)c1,4.0%,x,-2.4%,-0.6%,-32.6%,2.4%
O=C(N=Nc1c(O)[nH]c2ccc(F)cc12)C1COc2ccccc2O1 (stereo not drawn),-4.6%[9.22 µM],x,11.0%,x,-11.9%[10 µM],-3.3%
O=C(c1cc(C(F)(F)F)cc(C(F)(F)F)c1)N1CCC[C@@]2(CCN(c3ccncc3)C2)C1,x,-3.2%,x,7.8%,-5.4%,x
COC(=O)CCC(=O)Nc1sc2c(c1C#N)CCCC2,-6.9%,x,-1.1%,11.2µM*,15.1%[10 µM],1.8%
Nc1ccc(N2CCCCCC2)cc1,u,-11.1%,u,7.94µM*,-37.2%,u
Cc1ccc(Cn2ccsc2=NC(=O)CCl)cc1,u,x,-1.4%,10µM*,-8.5%,0.2%
O=C(O)CCS(=O)(=O)c1nc(-c2cccs2)cc(C(F)(F)F)n1,u,u,u,u,4.2%,2.7%
Cn1cc(C(=O)NC2CCCCC2)c(=O)c2cc(S(=O)(=O)N3CCCC3)ccc21,8.4%,-10.6%,3.1%,u,-3.7%,-4.5%
COc1cccc(C(=O)N/N=C2\SCC(=O)N2Cc2ccc3c(c2)OCO3)c1,-8.6%,-22.5%,4.7%,0.9%,23.1%[10 µM],7.2%
O=C1c2ccccc2CN1CCSC(=S)N1CCSCC1,0.6%,x,4.3%,10µM*,-45.0%,-7.8%
COc1ccc(NC2=C(c3ccc(OC)cc3)C(=O)c3ccccc32)cc1,-9.9%,-7.6%,-3.8%,14.3%,-13.6%[10 µM],0.4%
SMILES,HTT aggregate,HPGD block,KDM4E inh,ALDH1A1 block,HTT cytoprotect,CBFb-RUNX1 inh
CCC(=O)Nc1cccc(NC(=S)NC(=O)c2cccc(C)c2)c1,-0.4%,-8.5%,-12.6%,25.1µM*,x,-25.7%
Nc1ccc2cc3ccc(N)cc3nc2c1,12.6µM*,x,x,x,-17.3%,x
COc1ccc(Nc2nc(-c3sc(NC(C)=O)nc3C)cs2)cc1,-3.1%[9.22 µM],u,-16.3%,31.6µM*,-33.9%,-8.7%
CC(C)NC(=O)CN1CCN(C(=O)CCl)CC1,-1.2%,x,-2.4%,3.16µM*,-39.1%,-8.7%
O=C(COC(=O)c1cc(=O)c2ccccc2o1)NC1CCCC1,21.0%,x,-2.7%,4.0%,-10.7%,u
COc1cc(C=O)ccc1OCCOc1ccccc1[N+](=O)[O-],-6.4%,u,-9.8%,u,x,-8.4%
CCC(CC)C1C(C#N)=C(N)SC(N)=C1C#N,12.6%,-22.0%,-19.6%,u,0.1%[10 µM],1.8%
CCOc1ccc(C(=O)Nc2nnc(C(C)C)s2)cc1OCC,20.3%,28.2µM*,-3.6%,25.1µM*,-21.4%,0.9%
O=C(O)c1ccc2ncsc2c1,12.7%[9.22 µM],x,14.1µM*,x,-1.7%[10 µM],-5.1%
COCCNC(=O)c1cc(Br)ccc1Cl,-3.4%,22.4µM*,0.1%,3.4%,-5.9%,11.4%
O=C1NCCCCC1NC1CC(=O)N(c2ccccc2)C1=O (stereo not drawn),-18.1%,-3.8%,2.7%,-11.9%,2.7%[10 µM],5.8%
c1ccc2c(c1)SCc1nnc(-c3ccncc3)n1-2,-5.2%[9.22 µM],x,-1.3%,x,-1.7%[10 µM],6.0%
N#Cc1c(NC(=O)Cn2nc(C(F)(F)F)c3c2CCCC3)sc2c1CCC2,-2.1%,8.91µM*,3.6%,7.94µM*,1.9%,-2.1%

# Compound activity: PubChem BioAssay, National Center for Advancing Translational Sciences (NCATS)
